# Experimental data from PubChem BioAssay (NCI).
# Where “and” joins values, the source holds several entries; their conditions need not be identical. Identical values can stand only once. About 83,000 compounds went through this panel and 20% of them were active in at least one assay; those are over-represented in the sample as a whole.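 Method: cells in 96-well plates; compound added at one concentration; 48 h incubation; percent growth measured; values under 10 scored active.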 A number with no mark means an inactive call. Calls of active or inactive are those of the source.
# Assays:
# Assay in all cases: NCI-60 one-dose screen, 48 h (100 = growth as untreated, 0 = no growth, -100 = all killed)
# SR leukemia = conditions: 10 µM unless noted
# RPMI-8226 leukemia = conditions: 10 µM unless noted
# OVCAR-5 ovarian = conditions: 10 µM unless noted
# OVCAR-4 ovarian = conditions: 10 µM unless noted
# SK-OV-3 ovarian = conditions: 10 µM unless noted
# IGROV1 ovarian = conditions: 10 µM unless noted
# OVCAR-3 ovarian = conditions: 10 µM unless noted
# NCI/ADR-RES ovarian = conditions: 10 µM unless noted
# T-47D breast = conditions: 10 µM unless noted
# BT-549 breast = conditions: 10 µM unless noted
# MDA-MB-435 melanoma = conditions: 10 µM unless noted
# SW-620 colon = conditions: 10 µM unless noted
# MCF7 breast = test system: MCF7 breast
# HCT-116 colon = conditions: 10 µM unless noted
# KM12 colon = conditions: 10 µM unless noted
# OVCAR-8 ovarian = conditions: 10 µM unless noted
# HS 578T breast = conditions: 10 µM unless noted
# HCC-2998 colon = conditions: 10 µM unless noted
Structure (SMILES),growth (SR leukemia),growth (RPMI-8226 leukemia) [%],growth (OVCAR-5 ovarian) [%],growth (OVCAR-4 ovarian) [%],growth (SK-OV-3 ovarian) [%],growth (IGROV1 ovarian),growth (OVCAR-3 ovarian),growth (NCI/ADR-RES ovarian),growth (T-47D breast) [%],growth (BT-549 breast),growth (MDA-MB-435 melanoma),growth (SW-620 colon) [%],growth (MCF7 breast; 10 µM) [%],growth (MCF7 breast; 100 µM),growth (HCT-116 colon),growth (KM12 colon),growth (OVCAR-8 ovarian),growth (HS 578T breast),growth (MCF7 breast; 10 µM unless noted),growth (HCC-2998 colon)
C=CC(C)(C)n1cc(C2=C(O)C(=O)C(c3cn(C(C)(C)C=C)c4ccccc34)=C(O)C2=O)c2ccccc21,71.6%,104,122,92.4,94.3,99.5%,107%,97.5%,85.9,96.3%,103%,105,96.1,-81.2% (active) and -91.7% (active),97.4%,99.9%,–,–,–,–
CCOC(=N)CC(=O)Nc1cccc(C)c1Cl,105%,107,–,106,97.7,104%,104%,97.7%,95,103%,98.6%,94.9,–,–,96.3%,96.7%,99.4%,105%,89.5%,102%
CC(=O)NC(CCC(=O)c1ccccc1)C(=O)O (configuration not stated),16.6%,–,98.3,100,87.5,104%,107%,106%,83.3,76.9%,99.2%,100,–,–,80.2%,103%,101%,108%,89.4%,108%
CCOc1ccncc1[N+](=O)[O-],102%,112,–,116,110,118%,106%,106%,104,111%,107%,101,–,–,108%,101%,97.5%,112%,100%,106%
CC(C)(C)[Si](C)(C)OCC1OC(n2cnc3c(N)ncnc32)CC1OS(C)(=O)=O (configuration not stated),107%,103,–,108,101,114%,104%,103%,97.8,107%,112%,98.1,–,–,102%,95.7%,98.6%,89.8%,–,103%
S=CN1CCCCC1,99.5%,110,–,102,115,109%,102%,106%,103,105%,103%,105,–,–,102%,98.8%,97.5%,112%,96.3%,103%
CCOC(=O)N[C@H]1CCc2cc(OC)c(OC)c(OC)c2-c2ccc(SC)c(=O)cc21,3.83% (active),–,23.3,53.4,28.7,21.7%,-9.45% (active),0.533% (active),47.7,-9.25% (active),-17.1% (active),17.4,–,–,2.61% (active),2.56% (active),20.8%,9.15% (active),13.5%,12.2%
CC1CCC(C)(C)c2ccccc21 (configuration not stated),107%,–,92.4,98.2,101,98.4%,114%,101%,91.1,105%,105%,115,–,–,95.9%,106%,105%,105%,91.4%,96.9%
COC1CC(OC(=O)c2ccc([N+](=O)[O-])cc2)C(COC(=O)c2ccc([N+](=O)[O-])cc2)O1 (configuration not stated),85.9%,–,99.7,97,107,126%,111%,108%,104,116%,97.7%,99.7,–,–,105%,109%,91.2%,109%,91.5%,112%
CCOC(=O)c1ccc(Nc2sc(C(=O)c3ccc(Br)cc3)c(N)c2C#N)cc1,18.6%,–,46.8,70.5,11.7,31.3%,-6.38% (active),22%,28,50.9%,-61.9% (active),25.6,–,–,26.9%,21.7%,29.6%,20.8%,9% (active),66.1%
OC(CBr)CCBr (configuration not stated),78.3%,–,106,93.5,101,89.5%,112%,106%,93.6,124%,97.2%,104,–,–,104%,113%,99.8%,103%,86.6%,111%
COC1C(=O)CCC2(CO2)C1(O)C1(C)OC1CCC(C)C (configuration not stated),32.2%,77.4,87.2,89.7,101,-5.17% (active),95.1%,–,81.2,77.4%,63.8%,60.5,–,–,52.5%,74%,–,90.5%,69.1%,76.4%
CN(CCCN(C)CCC1CCCCC1)CCC1CCCCC1,-36.3% (active),–,56.4,59.1,58.9,66.6%,73.9%,62%,17.9,39.2%,-26.1% (active),75.2,–,–,47.2%,46.7%,67.6%,51.2%,-47.4% (active),-30.1% (active)
NNC(=O)CCCCl,114%,114,–,106,123,106%,104%,106%,100,119%,108%,105,–,–,108%,102%,104%,112%,98.4%,102%
ClCC(Cl)[C@@H]1CC2C=CC1C2 (some centres not stated),112%,–,110,104,111,114%,119%,105%,98.8,103%,96.9%,105,–,–,98.4%,115%,96.2%,108%,98.1%,118%
O=S(=O)(O)c1ccc(O)c(C2CCCCC2)c1,98.3%,–,103,94.4,97.1,107%,113%,118%,89.1,–,102%,108,–,–,92.7%,105%,102%,116%,91.8%,113%
O=C(c1ccccc1)c1ccc(-c2ccc(O)cc2)cc1,177%,–,108,45.6,93.4,25.9%,85.8%,44.5%,50.6,52.3%,9.71% (active),45.4,–,–,59.4%,35.2%,82.8%,104%,–,–
CC(CO)(CO)C(=O)O,–,97.2,98.2,105,105,126%,106%,103%,95.5,109%,105%,104,–,–,102%,106%,111%,98.8%,101%,94.6%
CCCCN(C(=O)CC)c1ccccc1,–,85.1,105,105,114,102%,111%,110%,110,104%,108%,98.7,–,–,99.8%,102%,101%,99.4%,100%,112%
C=C(c1ccc(N(C)C)cc1)c1ccc(N(C)C)cc1,11.8%,–,16,48.9,27.4,25.4%,-33% (active),-35.5% (active),26.9,-5.95% (active),-67.6% (active),–,–,–,5.45% (active),26.5%,-5.66% (active),–,13.5%,5.58% (active)
